Measurements from PubChem BioAssay.
Unmarked numbers belong to inactive results. The rule behind the calls is not given here.

The compounds below were run on Aerobactin synthetase IucA (Klebsiella pneumoniae hvKP1) (assay: IucA enzyme inhibition, primary screen, biochemical, Spectrum library (AID 1346200;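 note: 100% = wells without compound and 0% = wells lacking enzyme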)). Settings: malachite green pyrophosphate, A620, at 8 µM, active compounds read low.

Row | SMILES | activity remaining
1 | CCCCOc1ccc(C(=O)CCN2CCCCC2)cc1 | 96.6%
2 | C[N+](C)(C)CCOP(=O)([O-])OP(=O)(O)OC[C@H]1OC(n2ccc(N)nc2=O)[C@H](O)[C@@H]1O (stereo partly drawn) | 118%
3 | COC(=O)[C@]1(C)CCC[C@]2(C)c3ccc(C(C)C)cc3C(=O)CC12 (stereo partly drawn) | 89.3%
